Data from the supplement of paper PMC3545927.
The list shows a part of the results. No count for the full screen is at hand.

Biological target: furin, P09958
Assay: furin cleavage Z-score vs untreated control; higher = more cleavage, active = 3.5 or more, inactive = 1 or less, 8 variable residues between constant flanks
How it was run: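 Cleavage by purified furin was measured on 8-mer peptides fused to a cDNA oligonucleotide and held on magnetic beads by their N-terminus. Reactions (0.01 ml, 1:10 enzyme:substrate) ran 7.5, 15 or 30 min in 50 mM HEPES pH 7.5 with CaCl2 and NaCl. Released DNA was adapter-tagged by PCR and sequenced, with read counts giving abundance. Log counts versus furin-free reactions were lowess-adjusted and scaled by median absolute deviation to give the cleavage Z-score.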

Chain of furin, P09958 (P09958 whole entry): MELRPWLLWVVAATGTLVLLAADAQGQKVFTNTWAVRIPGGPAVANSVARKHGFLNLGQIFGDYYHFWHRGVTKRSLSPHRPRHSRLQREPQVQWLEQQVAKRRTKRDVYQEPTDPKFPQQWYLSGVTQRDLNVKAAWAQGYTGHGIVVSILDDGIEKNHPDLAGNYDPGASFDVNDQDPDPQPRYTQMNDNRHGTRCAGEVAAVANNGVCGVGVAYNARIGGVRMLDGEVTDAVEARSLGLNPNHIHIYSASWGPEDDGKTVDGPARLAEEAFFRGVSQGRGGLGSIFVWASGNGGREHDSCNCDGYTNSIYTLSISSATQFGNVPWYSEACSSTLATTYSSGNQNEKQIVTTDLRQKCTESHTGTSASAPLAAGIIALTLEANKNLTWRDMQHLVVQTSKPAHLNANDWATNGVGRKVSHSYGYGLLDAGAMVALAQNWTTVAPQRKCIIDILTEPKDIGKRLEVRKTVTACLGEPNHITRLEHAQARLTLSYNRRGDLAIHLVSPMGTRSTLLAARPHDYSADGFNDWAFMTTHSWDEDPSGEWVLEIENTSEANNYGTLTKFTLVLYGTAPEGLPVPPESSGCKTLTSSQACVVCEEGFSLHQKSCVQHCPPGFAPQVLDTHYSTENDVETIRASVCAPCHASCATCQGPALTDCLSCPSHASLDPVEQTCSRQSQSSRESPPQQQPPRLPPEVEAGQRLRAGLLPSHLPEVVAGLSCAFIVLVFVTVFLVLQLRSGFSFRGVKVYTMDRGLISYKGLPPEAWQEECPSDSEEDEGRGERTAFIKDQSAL

Row | Sequence | furin cleavage Z-score (7.5 min) | furin cleavage Z-score (15 min) | furin cleavage Z-score (30 min)
1 | CAPLEVIKGGAGNASASA [HC851] | 1.06 | 0.444 (inactive) | 0.579 (inactive)
2 | CACHCGAEITAGNASASA [HC1175] | -0.983 (inactive) | -1.4 (inactive) | -0.977 (inactive)
3 | CAPAARFKKFAGNASASA [FS-367] | -0.438 (inactive) | -0.599 (inactive) | -0.45 (inactive)
4 | CATAQRRRRSAGNASASA [FS-877] | 8.41 (active) | 7.47 (active) | 6.08 (active)
5 | CATALRRARSAGNASASA [FS-200] | 1.48 | 0.619 (inactive) | 0.983 (inactive)
6 | CAVFKRRRRSAGNASASA [FS-1101] | 12.7 (active) | 11.3 (active) | 8.61 (active)
7 | CALAARRRRSAGNASASA [FS-264] | 10.9 (active) | 11 (active) | 8.11 (active)
8 | CAPAARRRRSAGNASASA [FS-1146] | 11.4 (active) | 10.2 (active) | 8.82 (active)
9 | CALAARGARLAGNASASA [FS-682] | -1.17 (inactive) | 0.199 (inactive) | 0.619 (inactive)
10 | CAELEVVTSTAGNASASA [HC2272] | -0.698 (inactive) | -0.669 (inactive) | -1.12 (inactive)
11 | CAYEMEECSQAGNASASA [HC1789] | 0.403 (inactive) | -0.566 (inactive) | 1.37
12 | CANLLPAILSAGNASASA [HC1101] | -0.111 (inactive) | 0.993 (inactive) | -0.0781 (inactive)
13 | CANWSPTTALAGNASASA [HC323] | -0.0824 (inactive) | -0.415 (inactive) | -0.513 (inactive)
14 | CAAQLLRIPQAGNASASA [HC328] | -1 (inactive) | 1.5 | 0.847 (inactive)
15 | CAMEECSTHLAGNASASA [HC1738] | 0.958 (inactive) | 0.401 (inactive) | 0.22 (inactive)
16 | CAVTPCSGSWAGNASASA [HC1830] | -0.794 (inactive) | -0.739 (inactive) | -0.453 (inactive)
17 | CATAQRHRRYAGNASASA [FS-628] | 8.01 (active) | 10.1 (active) | 9.56 (active)
18 | CAEKAVERRSAGNASASA [FS-1191] | 0.591 (inactive) | 2.02 | 0.505 (inactive)
19 | CAKDSRFFRYAGNASASA [FS-808] | 0.318 (inactive) | -0.509 (inactive) | 1.08
20 | CAAKAKRRRSAGNASASA [FS-744] | 10.8 (active) | 11.8 (active) | 8.83 (active)
21 | CAGNITRVESAGNASASA [HC1280] | -0.34 (inactive) | -0.548 (inactive) | 1.72
22 | CARFARLRRVAGNASASA [FS-853] | 4.92 (active) | 7.36 (active) | 5.85 (active)

Row | Sequence | furin cleavage Z-score (7.5 min) | furin cleavage Z-score (15 min) | furin cleavage Z-score (30 min)
23 | CAPEARLRRVAGNASASA [FS-839] | 0.0356 (inactive) | 3.09 | 2.39
24 | CAYVSRLRRVAGNASASA [FS-1441] | 4.8 (active) | 5.42 (active) | 4.8 (active)
25 | CALVCCSMSYAGNASASA [HC1985] | -0.475 (inactive) | -0.242 (inactive) | 0.0858 (inactive)
26 | CAHGPTPLLYAGNASASA [HC970] | -1.77 (inactive) | -1.23 (inactive) | -0.927 (inactive)
27 | CARFKKNAGLAGNASASA [FS-2258] | 0.96 (inactive) | -0.927 (inactive) | 0.128 (inactive)
28 | CARGKREAGLAGNASASA [FS-1950] | 10.7 (active) | 12 (active) | 9.85 (active)
29 | CARGKRFRPRAGNASASA [FS-2209] | -0.464 (inactive) | 0.0565 (inactive) | 0.308 (inactive)
30 | CARGKRELRMAGNASASA [FS-2933] | 7.15 (active) | 8.97 (active) | 10 (active)
31 | CAAACRAAGLAGNASASA [HC1521] | -0.658 (inactive) | -1.9 (inactive) | -0.337 (inactive)
32 | CADVKFPGGGAGNASASA [HC171] | -0.433 (inactive) | -1.81 (inactive) | -2.39 (inactive)
33 | CACLVDYPYRAGNASASA [HC464] | -1.54 (inactive) | -2.22 (inactive) | 0.308 (inactive)
34 | CAPPGRMCRVAGNASASA [FS-1549] | 0.819 (inactive) | 0.646 (inactive) | 1.21
35 | CAPKRRKPRVAGNASASA [FS-1242] | 8.95 (active) | 11.6 (active) | 8 (active)
36 | CATRGRQPRVAGNASASA [FS-1575] | 0.424 (inactive) | 0.857 (inactive) | 1.04
37 | CACSRRKPRDAGNASASA [FS-752] | 11.2 (active) | 11.6 (active) | 9.05 (active)
38 | CAQKGRKPRDAGNASASA [FS-1056] | 15 (active) | 14.9 (active) | 10.2 (active)
39 | CAPCRRKPRDAGNASASA [FS-838] | 14.7 (active) | 14.2 (active) | 11.5 (active)
40 | CAKMQRAPRDAGNASASA [FS-451] | -0.25 (inactive) | -0.389 (inactive) | -0.0248 (inactive)
41 | CAVVQCSMSYAGNASASA [HC2042] | 0.93 (inactive) | 0.804 (inactive) | 0.223 (inactive)
42 | CASMSYSWTGAGNASASA [HC1371] | -1.4 (inactive) | -0.78 (inactive) | -0.275 (inactive)
43 | CAVVCCSMMYAGNASASA [HC2066] | 0.37 (inactive) | -1.1 (inactive) | -0.477 (inactive)
44 | CAEWPCHRPSAGNASASA [HC2328] | 2.33 | 0.752 (inactive) | 0.743 (inactive)
